# Measurements: PubChem BioAssay (NCATS)
# Several values for one entry are separate records, joined by “and”; a condition that tells them apart may be missing. Equal values may be shown once. Results filed as inconclusive are left out. Where a call stands in place of a potency, no number is given. Some structures have more than one record in an assay (separate samples or runs), and their calls can disagree. Activity calls are given as the source filed them. Calls come from the whole dose curve; as a rule, active = well fitted curve in the direction sought with a large enough effect; inconclusive = small, poorly fitted or top-dose-only effect, or another doubt; inactive = no such curve, though single readings can be large; an effect the other way counts as inactive or inconclusive.
# How the values were obtained:
# [1] = Primary qHTS for inhibitors of nuclear receptor binding SET domain protein 2 (NSD2) in an RCH-ACV wild type WT cells (2C) (AID 1645877); note: nearly all actives have a fitted effect of over 70% in size; note: potency is the fitted concentration of half-maximal effect
# [2] = Primary qHTS for inhibitors of nuclear receptor binding SET domain protein 2 (NSD2) in an isogenic RCH-ACV NSD2 p.E1099K mutant (9B) (AID 1645876); note: nearly all actives have a fitted effect of over 70% in size; note: potency is the fitted concentration of half-maximal effect
# [3] = biological target: Rap guanine nucleotide exchange factor 3 (Homo sapiens) (UniProt O95398); experiment: Confirmatory qHTS for antagonist of cAMP-regulated guanine nucleotide exchange factor 3 (EPAC1) (AID 1645880); note: nearly all actives have a fitted effect of over 55% in size; note: potency is the fitted concentration of half-maximal effect
# Chain of Rap guanine nucleotide exchange factor 3 (Homo sapiens) (O95398 whole entry, looked up): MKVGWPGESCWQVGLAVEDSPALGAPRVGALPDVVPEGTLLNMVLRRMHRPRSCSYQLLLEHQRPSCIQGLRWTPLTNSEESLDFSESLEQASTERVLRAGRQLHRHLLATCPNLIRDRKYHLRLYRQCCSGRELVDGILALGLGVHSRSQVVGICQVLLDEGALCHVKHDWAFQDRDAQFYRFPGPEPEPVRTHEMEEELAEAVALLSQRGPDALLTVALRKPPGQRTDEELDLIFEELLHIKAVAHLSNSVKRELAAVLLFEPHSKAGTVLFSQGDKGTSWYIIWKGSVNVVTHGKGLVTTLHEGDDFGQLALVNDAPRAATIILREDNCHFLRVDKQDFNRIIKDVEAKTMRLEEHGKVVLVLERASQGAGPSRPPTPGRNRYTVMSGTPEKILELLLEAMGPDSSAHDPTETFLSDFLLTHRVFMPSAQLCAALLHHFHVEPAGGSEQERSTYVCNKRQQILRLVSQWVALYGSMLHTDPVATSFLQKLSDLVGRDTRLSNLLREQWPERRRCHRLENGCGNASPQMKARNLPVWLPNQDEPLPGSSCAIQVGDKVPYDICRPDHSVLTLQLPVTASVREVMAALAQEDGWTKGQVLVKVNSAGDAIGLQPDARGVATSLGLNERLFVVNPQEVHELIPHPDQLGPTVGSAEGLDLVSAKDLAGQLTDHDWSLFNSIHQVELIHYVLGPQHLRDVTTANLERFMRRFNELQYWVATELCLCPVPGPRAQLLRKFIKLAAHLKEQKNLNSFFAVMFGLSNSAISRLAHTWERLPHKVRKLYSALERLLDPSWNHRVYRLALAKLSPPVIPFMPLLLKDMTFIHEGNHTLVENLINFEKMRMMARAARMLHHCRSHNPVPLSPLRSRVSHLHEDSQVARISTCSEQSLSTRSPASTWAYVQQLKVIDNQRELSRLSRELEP
# Method in brief: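 Released BODIPY-GDP fluoresces less than Rap1-bound BODIPY-GDP; the signal is followed at 480/540 nm at 5-min intervals over 30 min, after 5 min at room temperature. Reactions contain 100 nM EPAC1, 250 nM RAP1B-BODIPY-GDP and 50 uM GDP; results are normalized to ATA and DMSO.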
# [4] = biological target: Rap guanine nucleotide exchange factor 3 (Homo sapiens) (UniProt O95398); experiment: Confirmatory qHTS for agonist of cAMP-regulated guanine nucleotide exchange factor 3 (EPAC1) (AID 1645881);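 note: EPAC1 catalysed release of BODIPY-GDP from Rap1B seen as fluorescence loss; nearly all actives have a fitted effect of over 75% in size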
# [5] = biological target: Rap guanine nucleotide exchange factor 4 (Homo sapiens) (UniProt Q8WZA2); experiment: Confirmatory qHTS for agonist of cAMP-regulated guanine nucleotide exchange factor 4 (EPAC2) (AID 1645884);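 note: nucleotide exchange releases bodipy-GDP from Rap1 and this lowers its fluorescence; nearly all actives have a fitted effect of over 65% in size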; note: potency is the fitted concentration of half-maximal effect
# Chain of Rap guanine nucleotide exchange factor 4 (Homo sapiens) (Q8WZA2 whole entry, looked up): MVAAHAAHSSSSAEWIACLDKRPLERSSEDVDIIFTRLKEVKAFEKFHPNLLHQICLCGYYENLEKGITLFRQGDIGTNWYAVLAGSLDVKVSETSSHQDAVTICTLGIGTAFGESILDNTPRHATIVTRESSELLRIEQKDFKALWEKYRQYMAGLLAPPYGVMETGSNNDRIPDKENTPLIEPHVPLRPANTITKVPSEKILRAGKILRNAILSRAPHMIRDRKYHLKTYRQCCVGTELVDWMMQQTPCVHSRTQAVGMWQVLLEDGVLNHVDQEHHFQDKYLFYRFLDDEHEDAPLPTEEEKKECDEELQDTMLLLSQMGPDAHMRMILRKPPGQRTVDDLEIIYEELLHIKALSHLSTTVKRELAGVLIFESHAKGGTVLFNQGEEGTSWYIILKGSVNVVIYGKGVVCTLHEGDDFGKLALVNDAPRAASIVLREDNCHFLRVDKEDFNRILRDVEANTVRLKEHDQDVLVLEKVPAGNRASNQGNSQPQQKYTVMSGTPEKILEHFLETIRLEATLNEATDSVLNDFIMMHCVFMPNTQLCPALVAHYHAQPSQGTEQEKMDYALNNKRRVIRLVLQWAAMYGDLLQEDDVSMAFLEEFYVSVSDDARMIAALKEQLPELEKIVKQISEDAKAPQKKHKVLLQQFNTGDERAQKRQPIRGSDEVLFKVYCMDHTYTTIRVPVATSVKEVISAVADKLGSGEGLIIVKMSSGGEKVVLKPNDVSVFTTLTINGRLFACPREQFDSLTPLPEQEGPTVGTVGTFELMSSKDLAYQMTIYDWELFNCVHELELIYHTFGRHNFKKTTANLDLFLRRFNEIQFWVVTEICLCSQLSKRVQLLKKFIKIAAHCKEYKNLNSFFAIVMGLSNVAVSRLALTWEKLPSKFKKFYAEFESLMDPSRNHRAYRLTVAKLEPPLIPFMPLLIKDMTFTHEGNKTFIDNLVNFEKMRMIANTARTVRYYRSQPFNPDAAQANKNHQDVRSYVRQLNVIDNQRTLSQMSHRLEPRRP
# [6] = biological target: Rap guanine nucleotide exchange factor 4 (Homo sapiens) (UniProt Q8WZA2); experiment: Confirmatory qHTS for antagonist of cAMP-regulated guanine nucleotide exchange factor 4 (EPAC2) (AID 1645885); note: nearly all actives have a fitted effect of over 25% in size; note: potency is the fitted concentration of half-maximal effect
# [7] = biological target: Rap guanine nucleotide exchange factor 3 (Homo sapiens) (UniProt O95398); experiment: Counterscreen qHTS for antagonist of cAMP-regulated guanine nucleotide exchange factor 3 (EPAC1) (AID 1645888)
# Method in brief: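 Measured: fluorescence of BODIPY-GDP bound to Rap1B, which falls as exchange proceeds. Conditions include 50 uM competing GDP, 5 and 30 min reads, and a later cAMP challenge for antagonist detection.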
# [8] = biological target: Rap guanine nucleotide exchange factor 3 (Homo sapiens) (UniProt O95398); experiment: Counterscreen qHTS for agonist of cAMP-regulated guanine nucleotide exchange factor 3 (EPAC1) (AID 1645889); note: nearly all actives have a fitted effect of over 40% in size; note: potency is the fitted concentration of half-maximal effect
# Excerpt: Assay Provider (PI): Xiaodong Cheng Ph.D. The University of Texas Medical Branch, […], TX MLPCN Grant: NS066510 In multi-cellular eukaryotic organisms, the effects of cAMP are transduced by two ubiquitously-expressed intracellular cAMP receptors, the classic protein kinase A/cAMP-dependent protein kinase (PKA/cAPK) and the more recently discovered exchange protein directly activated by cAMP/cAMP-regulated guanine nucleotide exchange factor (EPAC/cAMP-GEF). Both PKA and EPAC are ubiquitously expressed in all tissues, and an increase in intracellular cAMP levels will lead to the activation of both PKA and EPAC. Therefore, careful dissections of the individual role and relative contribution of EPAC and PKA within the overall cAMP signaling in various model systems are critical for further elucidating the mechanism of cAMP signaling. To date no EPAC-specific antagonists and agonist, as well as isoform-specific agonists have been reported, and developing EPAC-specific pharmacological probes to determine the physiological functions that EPAC play in the overall cAMP-mediated signaling remains a major challenge within the research field. Furthermore, identified regulators of EPAC may lead to new mechanism-based therapeutic strategies specifically targeting the EPAC / cAMP-signaling components as EPAC has been implicated to play important roles in major human pathological conditions such as diabetes, heart disease, and cancer. This qHTS will be used to screen the Molecular Libraries Small Molecule Repository (MLSMR) as a concentration-titration series using the NCGC unique quantitative screening (qHTS) platform to find activators for EPAC1. In addition, this assay will also be used as a counterscreen for the EPAC2 qHTS. This fluorescent based assay is developed and validated for EPAC1 that measures exchange using EPAC effector Rap1 complex with BODIPY-GDP, a GDP analog with a tethered fluorophores. Activators are identified by monitoring the change in fluorescence signal as the exchanged free BODIPY-GDP has a reduced fluorescence compared to Rap1-bound BODIPY-GDP. Increase in signal (activation) is the desired outcome for the EPAC1 agonist while no activity in this assay is desired for the EPAC2 agonist counterscreen. Reference: [1] de Rooij, J., Zwartkruis, F. J., Verheijen, M. H., Cool, R. H., Nijman, S. M., Wittinghofer, A., and Bos, J.L. (1998) Nature 396, 474-477. […]
# EPAC1 Counterscreen PROTOCOL TABLE SEQUENCE No. (e.g., 1, 2, 3, etc.); […] […] Fluorescence. (Read 1), Ex/Em = 480 nm / 540 nm. […] Fluorescence. (Read 2), Ex/Em = 480 nm/ 540 nm. […] Fluorescence. (Read 3), Ex/Em = 480 nm / 540 nm. […] Fluorescence. (Read 4), Ex/Em = 480 nm / 540 nm. […]
smiles,measurement,setting,value
COc1cc2c(cc1OC)C(=O)C(CC1CCN(Cc3ccccc3)CC1)C2 (stereo unspecified),Potency,[1],21.1 µM (active)
c1ccc(-c2ccc(C(c3ccccc3)n3ccnc3)cc2)cc1 (stereo unspecified),Potency,[2],21.1 µM (active)
same,Potency,[1],13.3 µM (active)
same,Potency,[3],inactive
same,outcome,[4],inactive
same,Potency,[5],inactive
same,Potency,[6],13.9 µM (active) and inactive
same,outcome,[7],inactive
same,Potency,[8],inactive
CC(Cc1cccc(C(F)(F)F)c1)NCCOC(=O)c1ccccc1 (stereo unspecified),outcome,[4],inactive
same,Potency,[5],inactive
same,Potency,[6],49.4 µM (active)
C[C@]12C=CC(=O)C=C1CC[C@@H]1[C@@H]2[C@@H](O)C[C@@]2(C)[C@H]1CC[C@]2(O)C(=O)CO,Potency,[1],42.2 nM (active) and 209 nM (active)
CCCCC(=O)O[C@]1(C(=O)CO)CC[C@H]2[C@@H]3CCC4=CC(=O)CC[C@]4(C)[C@H]3[C@@H](O)C[C@@]21C,Potency,[1],0.106 µM (active)
C[n+]1c2cc(N)ccc2cc2ccc(N)cc21 (tested in a mixture with another compound),Potency,[2],1.5 µM (active)
same,Potency,[1],1.19 µM (active)
same,Potency,[3],inactive
same,Potency,[6],inactive
C[C@]12C=CC(=O)C=C1[C@@H](F)C[C@@H]1[C@@H]2[C@@H](O)C[C@@]2(C)[C@H]1CC[C@]2(O)C(=O)CO,Potency,[1],0.0422 µM (active)
O=C1OC(c2ccc(O)cc2)(c2ccc(O)cc2)c2ccccc21,Potency,[3],inactive
same,outcome,[4],inactive
same,Potency,[5],inactive
same,Potency,[6],24.8 µM (active) and 27.8 µM (active)
O=C(OCCOCCO)c1ccccc1Nc1cccc(C(F)(F)F)c1,Potency,[1],16.8 µM (active)
CCOc1ccc(Cc2nccc3cc(OCC)c(OCC)cc23)cc1OCC,Potency,[2],2.37 µM (active)
same,Potency,[1],2.37 µM (active)
O=C(Nc1ccc(Oc2ccc(Cl)cc2)c(Cl)c1)c1cc(I)cc(I)c1O,Potency,[2],inactive
same,Potency,[1],inactive
same,Potency,[3],30.1 µM (active)
same,outcome,[4],inactive
same,Potency,[5],inactive
same,outcome,[7],inactive
CC1=C(C(=O)OC(C)C)C(c2cccc([N+](=O)[O-])c2)C(C(=O)OC2CN(C(c3ccccc3)c3ccccc3)C2)=C(N)N1 (stereo unspecified),Potency,[2],inactive
same,Potency,[1],inactive
same,Potency,[3],inactive
same,outcome,[4],inactive
same,Potency,[5],inactive
same,Potency,[6],inactive
Oc1ccc(O)cc1,Potency,[2],11.9 µM (active)
same,Potency,[1],15 µM (active)
C#C[C@]1(O)CC[C@H]2[C@@H]3CCC4=CC(=O)CC[C@@H]4[C@H]3CC[C@@]21C,Potency,[1],26.6 µM (active)
CC1(C)O[C@@H]2C[C@H]3[C@@H]4C[C@H](F)C5=CC(=O)CC[C@]5(C)[C@H]4[C@@H](O)C[C@]3(C)[C@]2(C(=O)CO)O1,Potency,[1],0.0094 µM (active)
Oc1ccc(Cl)cc1Sc1cc(Cl)ccc1O,Potency,[2],18.8 µM (active)
same,outcome,[4],inactive
same,Potency,[5],inactive
same,Potency,[6],31.2 µM (active)
same,"activity change, negative = inhibition",[6],-4.98% [at 12.7 µM] (inactive)
same,activation,[8],18.9% [at 30.8 µM] (inactive)
Oc1c(I)cc(Cl)c2cccnc12,Potency,[1],8.41 µM (active)
Cc1cc(N)c2cc(NC(=O)Nc3ccc4nc(C)cc(N)c4c3)ccc2n1,Potency,[3],25 µM (active)
same,Potency,[5],25.1 µM (active)
same,Potency,[6],35 µM (active)
COc1cccc2c1C(=O)c1c(O)c3c(c(O)c1C2=O)C[C@@](O)(C(C)=O)C[C@@H]3O[C@H]1C[C@H](N)[C@H](O)[C@H](C)O1,Potency,[2],2.7 nM (active) and 18.6 nM (active)
same,Potency,[1],0.0024 µM (active)
same,Potency,[3],inactive
same,outcome,[4],inactive
same,Potency,[5],inactive
same,Potency,[6],inactive
same,"activity change, negative = inhibition",[7],47.7% [at 30.8 µM] (inactive)
same,Potency,[8],14.1 µM (active)
CC(=O)Oc1ccc(C(c2ccc(OC(C)=O)cc2)c2ccccn2)cc1,Potency,[2],inactive
same,Potency,[3],inactive
same,outcome,[4],inactive
same,Potency,[5],inactive
same,Potency,[6],inactive and 44.1 µM (active)
CCCCCCc1ccc(O)cc1O,Potency,[2],13.3 µM (active)
same,outcome,[4],inactive
same,Potency,[5],inactive
same,Potency,[6],39.3 µM (active)
COc1ccc(/C=C/C(=O)c2ccc(OC)cc2OC)cc1,Potency,[2],11.9 µM (active)
same,Potency,[1],10.6 µM (active)
same,outcome,[4],inactive
same,Potency,[5],inactive
same,Potency,[6],15.6 µM (active) and inactive
same,outcome,[7],inactive
same,Potency,[8],inactive
